The panel holds about 83,000 compounds, 20% with a hit somewhere; the sample as a whole holds those more often.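 Testing used 96-well plates and a 48-hour single-concentration exposure. Example: -40 means 40% of the starting cells died.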 The source made the active and inactive calls. Rule for the calls: active = growth percent below 10; inactive = the rest.
Columns and labels:
Assay in all cases: NCI-60 one-dose screen, 48 h (100 = growth as untreated, 0 = no growth, -100 = all killed)
Conditions in all cases: 10 µM unless noted
T-47D breast = tested on: T-47D breast
BT-549 breast = tested on: BT-549 breast
MDA-MB-435 melanoma = tested on: MDA-MB-435 melanoma
SW-620 colon = tested on: SW-620 colon
MCF7 breast = tested on: MCF7 breast
HCT-116 colon = tested on: HCT-116 colon
HCC-2998 colon = tested on: HCC-2998 colon
KM12 colon = tested on: KM12 colon

Measured: growth

CCCCCCCCCCCCCCCCCCOc1ccc(CC(=O)OCC[N+](C)(C)C)cc1
inactive: T-47D breast 99.5% | BT-549 breast 95.8% | MDA-MB-435 melanoma 100% | SW-620 colon 99.9% | MCF7 breast 95.8% | HCT-116 colon 93% | HCC-2998 colon 95.4%

N#Cc1cccc(NC(=O)c2cc(-c3ccc(F)cc3F)ccc2O)c1
inactive: T-47D breast 16.1% | SW-620 colon 18.8% | HCC-2998 colon 26.5%
active: BT-549 breast 5.92% | MDA-MB-435 melanoma 8.27% | MCF7 breast 3.66% | HCT-116 colon 7.36% | KM12 colon 7.89%

O=C(Nn1c(NCC(=O)N2c3ccccc3Sc3ccccc32)nnc1-c1ccc(O)cc1)c1ccccc1
inactive: T-47D breast 98.9% | BT-549 breast 98.4% | MDA-MB-435 melanoma 102% | SW-620 colon 105% | MCF7 breast 108% | HCT-116 colon 91.7% | HCC-2998 colon 91.9% | KM12 colon 104%

CCCCNC(=O)Oc1ccc(/C(=C(\C)c2ccc(Cl)cc2)c2ccc(OCCN(CC)CC)cc2)cc1
inactive: T-47D breast 42.2% | BT-549 breast 80.3% | MDA-MB-435 melanoma 66.4% | SW-620 colon 79.8% | MCF7 breast 30.1% | HCT-116 colon 51% | HCC-2998 colon 80.6% | KM12 colon 68.2%

COc1ccc(C(Cc2ccccc2)NCCN2CCOCC2)cc1 (stereo not given)
inactive: T-47D breast 85.4% | BT-549 breast 82.1% | MDA-MB-435 melanoma 105% | SW-620 colon 107% | MCF7 breast 89.2% | HCT-116 colon 95.9% | HCC-2998 colon 86.6% | KM12 colon 104%

CCOC(=O)c1cn2ncnc(Oc3ccc(NC(=O)NCCN4CCN(C)CC4)c(Cl)c3)c2c1C
inactive: T-47D breast 25.5% | BT-549 breast 77.8% | MDA-MB-435 melanoma 40.7% | SW-620 colon 69% | MCF7 breast 65.5% | HCT-116 colon 45.3% | HCC-2998 colon 89.2% | KM12 colon 91.4%

O=C(Nc1ccc(Br)cc1F)c1cc(Br)ccc1O
active: T-47D breast -5.16% | BT-549 breast -6.02% | MDA-MB-435 melanoma 3.11% | SW-620 colon 8.55% | MCF7 breast 6% | HCT-116 colon 5.39% | KM12 colon 3.17%
inactive: HCC-2998 colon 12.4%

Brc1ccc2[nH]cc(-c3nc(-c4c[nH]c5ccncc45)cs3)c2c1
inactive: BT-549 breast 87.8%
active: T-47D breast -48.3% | MDA-MB-435 melanoma -90.8% | SW-620 colon -76.7% | MCF7 breast -63.3% | HCT-116 colon -93.7% | HCC-2998 colon -79.3% | KM12 colon -81.9%

Oc1ccc(C#CCOc2ccccc2)cc1CNCCN(Cc1ccccn1)Cc1ccccn1
inactive: T-47D breast 14.4% | BT-549 breast 37.7% | MDA-MB-435 melanoma 32.6% | SW-620 colon 15.6% | HCC-2998 colon 28.4% | KM12 colon 18.9%
active: MCF7 breast 4.05% | HCT-116 colon 9.79%

COc1ccc2c(c1OC)C(=O)O[C@H]2[C@H]1c2c(cc3c(c2OC)OCO3)CCN1C
inactive: T-47D breast 109% | BT-549 breast 98.3% | MDA-MB-435 melanoma 54.1% | SW-620 colon 92.1% | MCF7 breast 93.9% | HCT-116 colon 92.6% | HCC-2998 colon 96.6% | KM12 colon 95.2%

Cc1cc2nc3cc(C)c(N)cc3[n+](-c3ccccc3)c2cc1N
inactive: T-47D breast 14% | BT-549 breast 18.5% | MDA-MB-435 melanoma 67.2% | SW-620 colon 72.9% | MCF7 breast 32.7% | HCT-116 colon 33.1% | HCC-2998 colon 56.6% | KM12 colon 28%

COc1ccc(CNC(=O)[C@H](O)[C@@H](N)Cc2ccccc2)cc1
inactive: T-47D breast 110% | BT-549 breast 109% | MDA-MB-435 melanoma 104% | SW-620 colon 104% | MCF7 breast 94.5% | HCT-116 colon 109% | HCC-2998 colon 105% | KM12 colon 101%

Cc1nc2ccccc2n1-c1ncnc2c1CC(C)c1ccccc1N2C (stereo not given)
active: MDA-MB-435 melanoma 8.87%
inactive: T-47D breast 72.1% | BT-549 breast 92.3% | SW-620 colon 68% | MCF7 breast 61.8% | HCT-116 colon 96.2% | HCC-2998 colon 90% | KM12 colon 73.6%

COc1ccc(-c2nc(NCCO)[nH]c(=O)c2C#N)cc1
inactive: T-47D breast 82.8% | BT-549 breast 103% | MDA-MB-435 melanoma 103% | SW-620 colon 106% | MCF7 breast 91.9% | HCT-116 colon 102% | HCC-2998 colon 103% | KM12 colon 95.8%

CCN(CC)CCNC(=O)c1cn2ncnc(Oc3ccc(NC(=O)Nc4ccc(Cl)c(C(F)(F)F)c4)cc3)c2c1C
active: T-47D breast -64.3% | BT-549 breast -32.5% | MDA-MB-435 melanoma -81.4% | SW-620 colon -85.6% | MCF7 breast -84.4% | HCT-116 colon -95.3% | HCC-2998 colon -95.8% | KM12 colon -80.4%

c1cc(NCCc2ccncc2)nc(-n2cnc3ccccc32)c1
inactive: T-47D breast 80.4% | BT-549 breast 98.4% | MDA-MB-435 melanoma 95.8% | SW-620 colon 94.2% | MCF7 breast 84.2% | HCT-116 colon 81.7% | HCC-2998 colon 104% | KM12 colon 53.3%

Cc1cccc(NCc2cn(-c3ccc(C(=O)O)cc3)nc2-c2ccc(C(=O)O)cc2)n1
inactive: T-47D breast 100% | BT-549 breast 104% | MDA-MB-435 melanoma 101% | SW-620 colon 99.9% | MCF7 breast 97.4% | HCT-116 colon 107% | HCC-2998 colon 112% | KM12 colon 102%

COc1cc(C(=O)c2cnc(-c3c[nH]c4cccc(C)c34)[nH]2)cc(OC)c1OC
inactive: T-47D breast 52.2% | BT-549 breast 38.3% | SW-620 colon 18% | MCF7 breast 17.7% | HCC-2998 colon 20.1%
active: MDA-MB-435 melanoma -43.5% | HCT-116 colon -10.4% | KM12 colon 0.911%

CCOc1c(B(O)O)cccc1-c1nc2ccc3[nH]ncc3c2c2c1CCCC2
inactive: T-47D breast 75.5% | BT-549 breast 25.1% | MDA-MB-435 melanoma 90.1% | SW-620 colon 38.3% | MCF7 breast 59.4% | HCT-116 colon 34.8% | HCC-2998 colon 51% | KM12 colon 32.2%

CCC12CCC[N+]3([O-])CCC4(C(=Nc5ccccc54)C(O)(C(=O)OC)C1)C23 (stereo not given)
inactive: T-47D breast 94.8% | BT-549 breast 102% | MDA-MB-435 melanoma 112% | SW-620 colon 95.4% | MCF7 breast 116% | HCT-116 colon 94.5% | HCC-2998 colon 97.8% | KM12 colon 99.6%

Cc1ccc(/C=N\NC(=O)c2[nH]c3ccc(F)cc3c2-c2ccccc2)cc1
inactive: T-47D breast 75.4% | BT-549 breast 36.8% | SW-620 colon 25.7% | MCF7 breast 15.3% | HCT-116 colon 10.8%
active: MDA-MB-435 melanoma -13.8% | HCC-2998 colon -24.8% | KM12 colon -0.0461%

CC/C=C\C[C@@H](O)C/C=C1/C(=O)C=C[C@H]1C/C=C\CCCC(=O)OC
active: BT-549 breast -6.09% | MDA-MB-435 melanoma 1.93% | SW-620 colon -15.9% | MCF7 breast 9.31% | HCT-116 colon -47.1% | HCC-2998 colon -88.1% | KM12 colon -58.2%
inactive: T-47D breast 15.6%

Cc1c(C(=O)/C=C/Nc2c(Cl)cc(S(N)(=O)=O)cc2Cl)sc2nc3ccccc3n12
inactive: T-47D breast 97.8% | BT-549 breast 102% | MDA-MB-435 melanoma 103% | SW-620 colon 101% | MCF7 breast 102% | HCT-116 colon 105% | HCC-2998 colon 124% | KM12 colon 101%

O=C(N/N=C/c1ccc(Cl)cc1)c1ccc(C(F)(F)F)nc1Nc1cccc(C(F)(F)F)c1
inactive: MDA-MB-435 melanoma 34.8%
active: T-47D breast 3.73% | BT-549 breast 9.33% | SW-620 colon 8.01% | MCF7 breast 0.997% | HCT-116 colon -33.6% | HCC-2998 colon -38.9% | KM12 colon 8.69%

FC(F)(F)c1cc(Nc2ccc3c(OCCCN4CCOCC4)cccc3n2)ccc1Cl
active: SW-620 colon 1.47% | KM12 colon -0.295%
inactive: T-47D breast 48.1% | BT-549 breast 62.1% | MDA-MB-435 melanoma 62.7% | MCF7 breast 17.9% | HCT-116 colon 10.8% | HCC-2998 colon 34.6%

CC(=O)Oc1ccccc1C(=O)N=C1[Se]CCCN1C(=O)c1ccccc1OC(C)=O
active: BT-549 breast -97.2% | MDA-MB-435 melanoma -18.9% | HCT-116 colon -8.29%
inactive: T-47D breast 85.2% | SW-620 colon 88.4% | MCF7 breast 15.7% | HCC-2998 colon 104% | KM12 colon 30.5%

Cc1cc(=O)oc2cc(OC(=O)CN3CCN(C)CC3)ccc12
inactive: T-47D breast 102% | BT-549 breast 114% | MDA-MB-435 melanoma 100% | SW-620 colon 96.2% | MCF7 breast 93.1% | HCT-116 colon 95.8% | HCC-2998 colon 108% | KM12 colon 99.5%

COc1cc(CCC[P+](c2ccccc2)(c2ccccc2)c2ccccc2)c(OC)c2c1OCO2
active: MDA-MB-435 melanoma 3.48% | MCF7 breast 9.9% | KM12 colon 6.93%
inactive: T-47D breast 13.9% | BT-549 breast 15.8% | SW-620 colon 31.1% | HCT-116 colon 16.4% | HCC-2998 colon 26.7%

S=C(c1cccs1)N1CCN(c2cccc(Cl)c2)CC1
inactive: T-47D breast 82.6% | BT-549 breast 59.3% | MDA-MB-435 melanoma 108% | SW-620 colon 103% | MCF7 breast 96.9% | HCT-116 colon 83.9% | HCC-2998 colon 110% | KM12 colon 102%

CCOC(=O)c1cnn2c3ccccc3n(S(=O)(=O)c3ccc(OC)cc3)c12
active: MDA-MB-435 melanoma 2.91%
inactive: T-47D breast 71.8% | BT-549 breast 17.5% | SW-620 colon 25.9% | MCF7 breast 18.5% | HCT-116 colon 14.4% | HCC-2998 colon 16.9% | KM12 colon 25.9%

CC(C)n1cnc2c(Nc3cccc(Cl)c3)nc(N[C@H]3CCCC[C@@H]3N)nc21
inactive: T-47D breast 64.8% | BT-549 breast 63% | MDA-MB-435 melanoma 47.5% | SW-620 colon 55.5% | MCF7 breast 40.9% | HCT-116 colon 28.1% | HCC-2998 colon 23.4% | KM12 colon 13.5%

CCCCC1CCCC12NC(=O)NC2=O (stereo not given)
inactive: T-47D breast 91.7% | BT-549 breast 95.1% | MDA-MB-435 melanoma 109% | SW-620 colon 102% | MCF7 breast 105% | HCT-116 colon 99.4% | HCC-2998 colon 96.9% | KM12 colon 106%

Reference: PubChem BioAssay (NCI)
